# Measurements published in PubChem BioAssay.
# Active and inactive are the calls of the source. Unless noted, no rule for the calls is given here.
# Legend:
# [1] = system: Wnt5a (protein binding on small-molecule microarray); assay: small molecules binding Wnt5a protein – biophysical, small-molecule microarray, 635/667 nm fluorescence, primary screen (AID 1142); conditions: 635 nm fluorescence, higher = more signal;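 also: fluorescence read at 667 nm with signal to noise per printed feature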
# [2] = ATP-based viability of Huh7 replicon cells – cell-based, CellTiter-Glo luminescence, basal, 48 h, cytotoxicity control for HCV replication inhibitor project, primary screen (AID 1143); conditions: higher = more signal, called active from +8 up or from −8 down;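 also: Huh7 hepatoma cells carrying a hepatitis C replication reporter with no stimulus; test concentration not given here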
# [3] = Pseudomonas biofilm growth suppression – PAO1 strain, BacTiter-Glo luminescence, LB-PBS, primary screen (AID 1144); conditions: P. aeruginosa PAO1 biofilm, 12 h, higher = more signal
# [4] = basal CRE-LacZ reporter activity in PC12 – cell-based, unstimulated, primary screen (AID 1145); conditions: no forskolin, luminescence, 4.5 h, higher = more signal, called active from +8 up or from −8 down
# [5] = forskolin-driven CRE-LacZ activity in PC12 – cell-based, CRE-LacZ reporter, forskolin-stimulated, primary screen (AID 1146); conditions: luminescence, 4.5 h, higher = more signal, called active from +8 up or from −8 down;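 also: PC12 cells with 6xCRE LacZ reporter stimulated by forskolin 10 µM; beta-galactosidase reporter signal reflecting CREB driven transcription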
# [6] = target: Streptavidin (Streptomyces avidinii) (UniProt P22629); assay: compounds binding control protein streptavidin – biophysical, small-molecule microarray, 635/667 nm fluorescence, artefact control for SMM compound annotation, primary screen (AID 1147); conditions: higher = more signal;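 also: signal reflects streptavidin binding to arrayed compounds as a control protein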
# Chain of Streptavidin (Streptomyces avidinii) (P22629 whole entry, looked up): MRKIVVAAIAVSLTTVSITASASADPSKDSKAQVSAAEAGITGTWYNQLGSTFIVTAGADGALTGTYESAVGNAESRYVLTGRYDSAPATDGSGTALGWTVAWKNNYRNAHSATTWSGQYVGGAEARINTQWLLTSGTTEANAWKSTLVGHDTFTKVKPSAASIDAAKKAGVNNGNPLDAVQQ
# [7] = probe aInhba binding on compound microarray – biochemical, small-molecule microarray, 635/667 nm fluorescence, primary screen (AID 1148); conditions: higher = more signal;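 also: score merges 667nm spot fluorescence with signal-to-noise for antibody binding to printed compounds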
# Torsin-1A (Homo sapiens) [8] = target: Torsin-1A (Homo sapiens) (UniProt O14656); assay: TOR1A wild-type binding on microarray – cell lysate, small-molecule microarray, lysate, 635/667 nm, primary screen (AID 1149); conditions: COS7 hTOR1A-WT lysate, 635 nm fluorescence, higher = more signal
# Chain of Torsin-1A (Homo sapiens) (O14656 whole entry, looked up): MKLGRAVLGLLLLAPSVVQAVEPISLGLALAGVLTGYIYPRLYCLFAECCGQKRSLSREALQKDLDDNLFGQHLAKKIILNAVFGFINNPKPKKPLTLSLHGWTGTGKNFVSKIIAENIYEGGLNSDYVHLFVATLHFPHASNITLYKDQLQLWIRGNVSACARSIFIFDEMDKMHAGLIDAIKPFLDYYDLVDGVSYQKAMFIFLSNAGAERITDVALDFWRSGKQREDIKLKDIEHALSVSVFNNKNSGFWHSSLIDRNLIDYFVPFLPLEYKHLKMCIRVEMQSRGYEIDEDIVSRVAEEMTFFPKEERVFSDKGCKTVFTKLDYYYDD
# Torsin-1A (Homo sapiens) [9] = target: Torsin-1A (Homo sapiens) (UniProt O14656); assay: torsin A mutant lysate binding on microarrays – cell lysate, small-molecule microarray, COS7 lysate, 635/667 nm fluorescence, primary screen (AID 1150); conditions: COS7 hTOR1A mutant lysate, 635 nm fluorescence, higher = more signal;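 also: score pools 667 nm emission and signal to noise measuring lysate protein binding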
# [10] = system: Sonic hedgehog protein (Shh); assay: Sonic hedgehog microarray binding compounds – biochemical, small-molecule microarray, 635/667 nm fluorescence, primary screen (AID 1151); conditions: 635 nm fluorescence, higher = more signal;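 also: Shh protein binding to compounds spotted on small-molecule microarray slides; score combines spot fluorescence intensity with signal-to-noise across triplicate slides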
Structure (SMILES),composite z-score [1],z-score [2],z-score [3],z-score [4],z-score [5],composite z-score [6],composite z-score [7],composite z-score (Torsin-1A (Homo sapiens) [8]),composite z-score (Torsin-1A (Homo sapiens) [9]),composite z-score [10]
CC(C)c1ccc(NN2C(C(O)c3ccc(C#N)cc3)C=CC3C(=O)N(c4ccccc4)C(=O)C32)cc1 (stereo not given),0.248,-0.687 (inactive),-0.803 (inactive),0.812 (inactive),0.802 (inactive),1.96,0.41,0.0628,0.579,-0.163
COc1cc2c(cc1O)C(C1CC1)N(C)CC2 (stereo not given),-0.201,-0.426 (inactive),0.991 (inactive),0.479 (inactive),-1.44 (inactive),-0.991,-0.203,-0.829,-1.04,-0.314
[N-]=[N+]=Nc1ccccc1C[C@]1(C(=O)NCC(O)CO)COC(c2ccc(OCCCO)cc2)=N1 (stereo not given in full),0.123,-0.231 (inactive),-0.3 (inactive),0.493 (inactive),-1.1 (inactive),0.305,-0.0131,1.3,1.72,-1.46
CCOC(=O)C1=C[C@@H](C(C)C)N(S(=O)(=O)c2ccc(C)cc2)[C@H]1c1ccc(C(F)(F)F)cc1,0.418,-3.82 (inactive),0.803 (inactive),0.939 (inactive),-1.13 (inactive),0.908,-0.12,0.505,0.682,0.217
CO[C@H]1O[C@H](CO)[C@@H](OC(=O)CCc2ccccc2)[C@@H]2OC(=O)[C@@H](Cc3ccccc3)C/C=C/C[C@H](Cc3ccccc3)C(=O)O[C@@H]12,0.411,-2.33 (inactive),-0.605 (inactive),-0.655 (inactive),-0.43 (inactive),0.29,-0.315,-0.293,0.169,0.476
Cc1ccc(S[C@]2(C(=O)NCc3ccccc3)CC(=O)N(C3CCCCC3)[C@@H]2c2ccc(CO)cc2I)cc1,0.301,-4.53 (inactive),-0.183 (inactive),0.389 (inactive),1.01 (inactive),1.5,-0.0221,0.0358,0.944,0.259
CCCC[C@@H]1C[C@H]1[C@@H](NC(=O)c1cccs1)c1ccccc1C(F)(F)F,0.0098,-1.37 (inactive),-1.3 (inactive),0.587 (inactive),1.4 (inactive),2.1,0.274,0.458,0.555,-0.142
CCCC[C@@H](O)C1=C(COC)C[C@H]2C(=O)N(Cc3ccccc3)C(=O)[C@H]2[C@H]1CO,0.0314,-0.168 (inactive),0.102 (inactive),0.216 (inactive),-0.566 (inactive),-0.0045,-0.204,0.707,0.69,1.02
CCC1=C2CN(Cc3ccccc3)[C@@H](C(=O)Cc3ccccc3)C2C=CCC1 (stereo not given in full),-0.245,-3.57 (inactive),0.0518 (inactive),-0.142 (inactive),1.73 (inactive),0.0145,-0.0331,-0.645,-0.124,0.553
C=CCOC(=O)[C@@]1(Cc2ccccc2)C[C@H]2CO[C@H](c3ccc(OC)cc3)N2C1=O,-0.0728,-1.08 (inactive),0.572 (inactive),2.72 (inactive),0.892 (inactive),0.911,-0.0719,0.91,0.456,0.235
O=C1OCCC/C=C\[C@H]2OC34C=CCN(c5ccc6ccccc6c5)C(=O)[C@H]3N(CCO)C(=O)[C@@H]4C12 (stereo not given in full),-0.325,0.43 (inactive),0.515 (inactive),0.601 (inactive),-0.183 (inactive),-1.2,-0.299,-0.427,-0.839,-0.59
